Pf growth 48h – P. falciparum growth inhibition at 48 hours (one generation). P. falciparum luciferase growth in erythrocytes, 48 h. Potency, µM (top dose mostly 28.7 µM), most hits filed as inhibitors. 5.9% of 310,000 active. AID 504832
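Firefly luciferase activity from engineered P. falciparum reports growth; inhibitors lower the luminescent signal. Cultures contained 2% hematocrit erythrocytes at 0.1% final parasitemia.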
CHX counter – affects cycloheximide protein synthesis inhibition readout, counter-screen; cell reporter, cycloheximide protein synthesis inhibition counterscreen; max response, %; 12% of 300,000 active; AID 2314; in the data active means max response mostly above about 13%, no sharp cut-off; inactive means mostly below about 14%; further: read at 38.3 µM for the half of the compounds with a filed dose
Pf growth 96h – inhibits malaria parasite growth, 96 h; P. falciparum luciferase reporter growth, 96 h; Potency, µM (doses to about 28.7 µM), actives largely listed as inhibitors; 6.9% of 320,000 active
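Cell-based qHTS: luciferase-tagged P. falciparum in erythrocytes (2% hematocrit, 0.05% parasitemia final) incubated with compounds for 96 hours, 37 C, 5% CO2; luciferase detection reagent then added and luminescence measured.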
Shiga inhibitor – Shiga toxin inhibition | AID 2315 | 9.2% of 290,000 active | Vero cells, Shiga toxin protein synthesis inhibition reporter | inhibition, % at 38.7 µM; in the data active means inhibition mostly above about 28%, no sharp cut-off; inactive means mostly below about 43%
NS1 function inh – inhibitors of influenza NS1 protein function. Potency, µM (top dose mostly 46.1 µM). 0.4% of 270,000 active; calls by dose curve; further: actives are rising curves; nearly all actives have a fitted effect of over 50% in size
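A cell-based growth assay was used: compounds that relieve NS1-induced slow growth of budding yeast raise OD600. Assay medium was yeast nitrogen base with ammonium sulphate and -URA supplement, pH 6.0, with 2% galactose.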
Large screens that a line does not name were inactive. A selection: hits, their analogues and other compounds. The true share with any hit is near 21%. Unless noted, the call rests on the fitted dose curve; in most records, active means well fitted inhibition curve with a large enough effect; inconclusive means small, poorly fitted or top-dose-only effect, or another doubt; inactive means no such curve, though single readings can be large or run the other way.

Cc1cccc(C2(c3cccc(C)c3)OC(=O)c3ccccc32)c1	Pf growth 48h inconclusive, Pf growth 96h inconclusive
CCOCCCN(C(=O)c1snc(C(N)=O)c1N)C(C(=O)NC1CCCC1)c1ccc(F)cc1 (centres undefined)	Pf growth 48h inconclusive, Pf growth 96h inconclusive
COc1ccc(S(=O)(=O)N2CCC(C(=O)NCCC3=CCCCC3)CC2)cc1OC	Pf growth 48h inconclusive, Pf growth 96h inconclusive
Fc1ccc(NC(=S)Nc2ccc(F)c(Cl)c2)cc1Cl	Pf growth 96h inconclusive (no result: Pf growth 48h)
CC1CCN(Cc2nc(Cl)c3c4c(sc3n2)CCC4)CC1	CHX counter 25 (no result: NS1 function inh)
CCC(C)NC(=O)c1cc2cc3ccc(OC)cc3nc2o1 (centres undefined)	Pf growth 48h inconclusive, CHX counter 30, Shiga inhibitor 39
O=C(CSc1ccc(Cl)cc1)Nc1cccc(-c2nc3ncccc3o2)c1	Pf growth 48h inconclusive, Pf growth 96h inconclusive
Cc1ccc(C)c(NC(=O)c2cc(-c3cc(C)ccc3O)n[nH]2)c1	CHX counter 58.9, Pf growth 96h inconclusive, Shiga inhibitor 75.9
COc1cccc(-c2cc(N)nn2C(=O)Nc2ccc(Cl)cc2)c1	Pf growth 48h inconclusive, Pf growth 96h 12µM
O=C(COc1ccc(Cl)cc1)NCCCn1ccnc1	none (no result: Pf growth 48h)
CCN1CCN(C(=O)/C(=C/c2ccco2)NC(=O)c2ccccc2)CC1	none
O=C(Cn1cnc2ccccc2c1=O)c1ccc2ccccc2c1	CHX counter 56, Shiga inhibitor 68
O=C(CSc1nnc(-c2cccnc2)n1Cc1ccccc1)N1CCOCC1	Pf growth 96h 1.85µM
CCN(CC)CC#Cc1ccc(C)cc1	none
O=C1OCc2ccc(NC(=O)C3CCCCC3)cc21	none
Cc1occc1C(=O)O/N=C(\N)c1ccccc1	CHX counter 51, Pf growth 96h 12µM, Shiga inhibitor 72
CCOC(=O)c1cc2c(s1)-c1ccccc1CC2	CHX counter 37, Shiga inhibitor 67
CCc1noc(C)c1C(=O)OCC(=O)NCc1ccccc1OC	none (no result: CHX counter, Shiga inhibitor, NS1 function inh)
COc1cccc(C(=O)N(Cc2cc3cc(C)ccc3[nH]c2=O)C(C)C)c1	Pf growth 48h 7.4µM, Pf growth 96h 3.7µM
O=C(Cc1c[nH]c2ccccc12)NC1(C(=O)NC2CCCC2)CCCCC1	none (no result: NS1 function inh)
COc1ccc(-c2ccc3c(c2)c(-c2cccs2)c(-c2cc(OC)cc(OC)c2)n3C)cc1	Pf growth 48h 2.6µM, Pf growth 96h inconclusive (no result: CHX counter, Shiga inhibitor, NS1 function inh)
Cc1cc(C)c2nc(/N=C(\N)NC(=O)c3ccccc3)nc(C)c2c1	Pf growth 48h inconclusive, Pf growth 96h inconclusive
Cc1cc(C)c(O)c(-c2cc(C(=O)NCc3ccccc3)[nH]n2)c1	Pf growth 96h inconclusive (no result: Pf growth 48h)
Cc1ccc(-c2noc(CN3C(C)CCCC3C)n2)cc1 (centres undefined)	Pf growth 48h inconclusive, CHX counter 22.4, Pf growth 96h inconclusive
Cc1nn(-c2ccccc2)c(Cl)c1C(=O)NNC(=O)c1ccccc1O	Pf growth 48h inconclusive (no result: CHX counter, Shiga inhibitor, NS1 function inh)
Cc1nc2ccc(NC(=O)c3cncc(Br)c3)cc2s1	Pf growth 48h inconclusive, CHX counter 31.7, Pf growth 96h inconclusive, Shiga inhibitor 101.7
Cc1csc(NC(=O)CSc2nc(=O)n(CCN(C)C)c3c2CCCC3)n1	Pf growth 48h inconclusive (no result: CHX counter, Shiga inhibitor, NS1 function inh)
CCOP(=O)(OCC)C(NS(=O)(=O)c1ccccc1)C(Cl)(Cl)Cl (centres undefined)	none
Cc1ccc(Cl)cc1N1CCN(C(=S)NCCc2ccccc2)CC1	none
CSc1sc(C(=O)NNC(C)=O)c2c1C=CCC2	Pf growth 96h inconclusive
CC(=O)c1ccc(C(=O)N2CCCC(N3CCN(c4ccc(F)cc4)CC3)C2)s1 (centres undefined)	none
O=C(CSc1ccc(-c2ccc(F)cc2)nn1)N1CCOCC1	CHX counter 20 (no result: NS1 function inh)
Cc1ccc(-n2nnnc2SCC(=O)Nc2ccc(N3CCN(C)CC3)cc2)c(C)c1	Pf growth 48h inconclusive
Cc1ccc(-c2csc(NC(=O)c3ccc4c(=O)n5c(nc4c3)CCCCC5)n2)cc1	Pf growth 48h inconclusive, Pf growth 96h inconclusive
Cc1ccc(SC(C)C(=O)N2CCC(C(N)=O)CC2)cc1 (centres undefined)	Pf growth 96h inconclusive
O=C(NCc1ccc(F)cc1)c1cc(-c2ccncc2)nc2ccccc12	Pf growth 48h 3.7µM, Pf growth 96h inconclusive
COC(=O)c1ccccc1SCC(=O)Nc1ccc(N2CCOCC2)cc1	CHX counter 37, Shiga inhibitor 55
CCC(C)NC(=O)CSc1nnc(-c2ccoc2C)n1CC1CCCO1 (centres undefined)	Pf growth 96h inconclusive
Cn1c(SCC(=O)N2CCOCC2)nnc1-c1ccncc1	none
O=C(OCC(F)(F)F)c1cccc(COc2ccc3ccccc3c2)c1	CHX counter 82.3, Shiga inhibitor 139.9 (no result: Pf growth 48h)
Cc1ccc(-c2cc(C(=O)NCc3ccccn3)c3ccccc3n2)cc1	Pf growth 48h inconclusive, CHX counter 30
O=C(COc1ccccc1-c1ccccc1)N/N=C/c1ccc2ccccc2c1	Pf growth 96h 2.3µM
CCCn1nnc(NC(=O)C(c2ccccc2)c2ccccc2)n1	none
CN(C)c1nc(N(C)C)nc(N2CC(=O)N(c3ccccc3)C2=N)n1	Pf growth 48h 2.9µM (no result: NS1 function inh)
CC(=O)Oc1ccc2c(=O)c(Oc3ccccc3[N+](=O)[O-])coc2c1	none
Cc1occc1C(=O)N/N=C/c1ccc(N(C)C)cc1	CHX counter 22.2
CCCn1nnc(NC(=O)c2ccc(OC)cc2)n1	CHX counter 37.2 (no result: Pf growth 48h)
CCCn1nnc(NC(=O)c2ccc(OCC)c(Cl)c2)n1	Pf growth 48h 13.1µM, CHX counter 20.3
COc1ccc(-c2noc(CCC(=O)Nc3cc(OC)ccc3OC)n2)cc1	none (no result: Pf growth 48h)
O=S(=O)(c1ccc(F)c(F)c1)N1CCCc2ccccc21	CHX counter 37, Shiga inhibitor 64
O=C(CCc1ccc(S(=O)(=O)N2CCOCC2)cc1)Nc1ccc2c(c1)OCCO2	Pf growth 48h inconclusive, CHX counter 14, Pf growth 96h inconclusive, Shiga inhibitor 49
COc1ccc(-c2nc(C#N)c(NCc3ccco3)o2)cc1	CHX counter 27.7, Shiga inhibitor 73.2
O=C(CS(=O)(=O)c1ccccc1Cl)N1CCOCC1	none
Cc1ccc(/C=N/NC(=O)c2ccoc2C)o1	CHX counter 43.9, Shiga inhibitor 116.7
O=P(OC1CCCCC1)(OC1CCCCC1)C(O)c1c(Cl)cccc1Cl (centres undefined)	Pf growth 48h 10.4µM, Pf growth 96h 5.22µM
CC(C)CCOP(=O)(c1ccc(N(C)C)cc1)C(O)c1c(Cl)cccc1Cl (centres undefined)	Pf growth 48h 10.4µM, Pf growth 96h 11.7µM
CC(C)(C)C(=O)C(Oc1ccc(Cl)cc1)n1ccnc1 (centres undefined)	Pf growth 96h 12µM (no result: CHX counter, Shiga inhibitor, NS1 function inh)
CC(C)CNC(=O)CC1Nc2ccccc2NC1=O (centres undefined)	Pf growth 96h inconclusive
O=C(NCCCN1CCOCC1)C1COc2ccccc2O1 (centres undefined)	none
O=C(CCl)Nc1cn(-c2ccccc2)nc1-c1ccccc1	Pf growth 48h inconclusive, CHX counter 39, Pf growth 96h inconclusive (no result: NS1 function inh)
Cc1occc1C(=O)N/N=C/C=C/c1ccccc1[N+](=O)[O-]	CHX counter 41.8 (no result: NS1 function inh)
CCN(Cc1cc(=O)n2ccsc2n1)Cc1nc2cc(OC)c(OC)cc2c(=O)[nH]1	none
Cc1nn(-c2ccccc2)c(Cl)c1C(=O)NCCN(C)C	none (no result: NS1 function inh)
CCOC(=O)C1(Cc2ccccc2C)CCCN(C(=O)c2cc(C3CC3)[nH]n2)C1 (centres undefined)	Pf growth 48h inconclusive
Cc1occc1C(=O)N/N=C/C=C/c1ccc(N(C)C)cc1	CHX counter 52.5, Shiga inhibitor 79.4

Assay outcomes from PubChem.
